Molecules are shown by their SMILES. Where “and” joins values, the source holds several entries; their conditions need not be identical. Equal values may be shown once. Records with an inconclusive call do not appear. The source holds several records for some structures; these can differ, active in one and inactive in another. Calls of active or inactive are those of the source. Unless noted, calls follow the shape of the dose curve; as a rule, active = well fitted curve in the direction sought with a large enough effect in the repeat runs; inconclusive = weak or mixed curves; inactive = no such curve, though single readings can be large; an effect the other way counts as inactive or inconclusive.

We go through 20 compounds from PubChem BioAssay (Tox21).

Assay [1] can be described thus: qHTS assay to identify small molecule antagonists of the thyroid receptor (TR) signaling pathway (AID 743065). Also: nearly all actives have a fitted effect of over 55% in size. Also: potency is read from the fitted curve at half-maximal effect. In outline: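 GH3.TRE-Luc rat pituitary cells carrying two TR response elements driving luciferase were plated for 4 h, given compound plus 1 nM T3 (final), and incubated 23.5 h at 37 C. ONE-Glo luminescence measured reporter inhibition; CellTiter-Fluor fluorescence tracked cytotoxicity.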
For orientation: Quantitative high-throughput screening tests each substance at several concentrations.

The test system of assay [2] is thyroid hormone receptor (rat, GH3 cells). Briefly: qHTS assay to identify small molecule agonists of the thyroid receptor (TR) signaling pathway (AID 743066; calls by dose curve).
The target in assay [3] is Estrogen receptor (Homo sapiens) (UniProt P03372). Briefly: qHTS assay to identify small molecule antagonists of the estrogen receptor alpha (ER-alpha) signaling pathway (AID 743069; active = well fitted curve in the direction sought with a large enough effect in the signal ratio in the repeat runs, not every such curve was filed as active; the % refers to the signal ratio). In outline: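 Estradiol-stimulated ER-alpha-UAS-bla HEK293 cells, 18 hr compound exposure at 37C. LiveBLAzer B/G substrate, 2 hr RT, fluorescence read.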
Chain of Estrogen receptor (Homo sapiens) (P03372 whole entry, looked up): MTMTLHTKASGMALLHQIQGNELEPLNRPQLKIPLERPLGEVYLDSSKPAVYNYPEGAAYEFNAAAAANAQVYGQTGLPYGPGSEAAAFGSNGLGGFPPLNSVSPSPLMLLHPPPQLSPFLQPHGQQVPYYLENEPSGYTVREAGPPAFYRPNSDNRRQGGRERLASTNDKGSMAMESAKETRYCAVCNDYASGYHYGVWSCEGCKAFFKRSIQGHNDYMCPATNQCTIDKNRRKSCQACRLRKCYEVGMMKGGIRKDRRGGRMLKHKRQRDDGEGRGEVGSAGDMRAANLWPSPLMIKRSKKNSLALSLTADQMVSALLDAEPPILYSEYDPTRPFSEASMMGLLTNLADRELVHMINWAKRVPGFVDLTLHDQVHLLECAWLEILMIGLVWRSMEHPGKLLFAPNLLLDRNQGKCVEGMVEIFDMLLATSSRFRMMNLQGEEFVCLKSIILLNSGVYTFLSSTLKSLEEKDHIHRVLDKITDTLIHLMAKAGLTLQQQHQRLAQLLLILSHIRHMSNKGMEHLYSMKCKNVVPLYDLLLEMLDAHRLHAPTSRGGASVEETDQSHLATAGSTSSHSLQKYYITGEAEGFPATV
A short description of assay [4]: qHTS assay to identify small molecule antagonists of the estrogen receptor alpha (ER-alpha) signaling pathway - cell viability counter screen (AID 743074; calls by dose curve;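 also: HEK293 cells carrying ER-alpha-UAS-bla reporter stimulated with 17beta-estradiol; nearly all actives have a fitted effect of over 45% in size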; also: potency is read from the fitted curve at half-maximal effect).
Assay [5] has as its target Estrogen receptor (Homo sapiens) (UniProt P03372). Briefly: qHTS assay to identify small molecule agonists of the estrogen receptor alpha (ER-alpha) signaling pathway (AID 743075; calls by dose curve;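 also: HEK293 GripTite cells with ER-alpha and UAS-driven beta-lactamase reporter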).
The target is the same in assay [6]. Nature of the assay: qHTS assay to identify small molecule agonists of the estrogen receptor alpha (ER-alpha) signaling pathway using the BG1 cell line (AID 743079). Also: nearly all actives have a fitted effect of over 20% in size. Also: potency is read from the fitted curve at half-maximal effect.
The nature of assay [7]: qHTS assay to identify small molecule antagonists of the estrogen receptor alpha (ER-alpha) signaling pathway using the BG1 cell line (AID 743080; calls by dose curve;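 also: BG1 cells stimulated with 17beta-estradiol alongside compound; series mostly up to about 70 µM; nearly all actives have a fitted effect of over 25% in size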). In outline:
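BG1-Luc-4E2 cells (endogenous full-length ER-alpha, 4xERE luciferase) hormone-starved 5 days in charcoal-stripped FBS, plated 4,000/well for 24 h, then compound plus 17beta-estradiol for 21.5 h at 37 C; ONE-Glo luminescence read.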

The nature of assay [8]: qHTS assay to identify small molecule antagonists of the estrogen receptor alpha (ER-alpha) signaling pathway using the BG1 cell line - cell viability counter screen (AID 743081).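 Also: compound given together with 17beta-estradiol as the ER stimulus; series mostly up to about 70 µM; nearly all actives have a fitted effect of over 45% in size.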
The next assay has as its target Aromatase (Homo sapiens) (UniProt P11511). Briefly: qHTS assay to identify aromatase inhibitors (AID 743083). Also: series mostly up to about 70 µM; nearly all actives have a fitted effect of over 55% in size.
Assay [9] can be described thus: qHTS assay to identify aromatase inhibitors - cell viability counter screen (AID 743084).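 Also: cells stimulated with testosterone during compound exposure; nearly all actives have a fitted effect of over 55% in size.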

Chain of Aromatase (Homo sapiens) (P11511 whole entry, looked up): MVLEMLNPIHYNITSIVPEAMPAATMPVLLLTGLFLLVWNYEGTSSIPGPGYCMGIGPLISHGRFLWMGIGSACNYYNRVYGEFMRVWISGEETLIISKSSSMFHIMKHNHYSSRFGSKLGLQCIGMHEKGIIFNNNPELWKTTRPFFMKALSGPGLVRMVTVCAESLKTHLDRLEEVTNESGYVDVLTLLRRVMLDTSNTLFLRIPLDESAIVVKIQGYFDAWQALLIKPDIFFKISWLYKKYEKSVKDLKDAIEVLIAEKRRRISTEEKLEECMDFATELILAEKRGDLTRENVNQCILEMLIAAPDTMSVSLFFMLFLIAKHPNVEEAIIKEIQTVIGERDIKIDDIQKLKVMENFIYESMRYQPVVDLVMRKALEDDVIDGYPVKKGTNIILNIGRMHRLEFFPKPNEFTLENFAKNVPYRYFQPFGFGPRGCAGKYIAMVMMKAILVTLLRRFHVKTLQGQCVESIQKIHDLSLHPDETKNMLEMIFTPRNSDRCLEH

`CCCCNS(=O)(=O)c1ccccc1`: the Potency entry in [1], in assay [2], in assay [3], in assay [4], in assay [5] and in [6] was “inactive” throughout. Further, the Potency entry (in assay [7]; in assay [8]; with Aromatase (Homo sapiens); in [9]) was “inactive” each time.
On to `O=C(OCc1ccccc1)c1ccccc1O`, for which the Potency result in assay [1], in assay [2], in [3], in [4], in assay [5] and in assay [7] was “inactive” in each case. The Potency result (in [8]; with Aromatase (Homo sapiens); in [9]) was “inactive” throughout. Moreover, in assay [6], the Potency was 24.3 µM (active).
For the compound `COc1ccccc1/C=C/C=O`, the Potency in [1] is 62.8 µM (active). For the same compound, the Potency entry in assay [2], in assay [3], in assay [4], in assay [5], in [6] and in assay [7] was “inactive” each time. For the same compound, the Potency entry (in assay [8]; with Aromatase (Homo sapiens); in [9]) was “inactive” each time.
`CCC(C)(O)CCCC(C)C` (stereo not given): the Potency result in [1], in [2], in assay [3], in assay [4], in assay [5] and in [6] was “inactive” in each case. The Potency entry (in assay [7]; in assay [8]; with Aromatase (Homo sapiens); in [9]) was “inactive” throughout.
For `O=S(=O)(O)c1ccc(O)cc1`, the Potency entry in assay [1], in assay [2], in [3], in assay [4], in [5] and in [6] was “inactive” each time. The Potency result (in [7]; in [8]; in the assay with Aromatase (Homo sapiens); in [9]) was “inactive” throughout.
On to `c1ccc2c(c1)Oc1ccccc1S2`, for which the Potency result in [1], in [2], in [3], in [4], in assay [5] and in [7] was “inactive” each time. Also, the Potency entry (in assay [8]; with Aromatase (Homo sapiens); in assay [9]) was “inactive” each time. For the same compound, the Potency result in [6] is “inactive and 61.1 µM (active)”.
Consider `COC(=O)CCC(=O)OC`, for which the Potency entry in [1], in assay [2], in assay [3], in [4], in [5] and in [6] was “inactive” throughout. For the same compound, the Potency result (in assay [7]; in [8]; in the assay with Aromatase (Homo sapiens); in assay [9]) was “inactive” throughout.
Take `OC1CCCCCCCCCCC1`: the Potency result in [1], in assay [2], in assay [3], in [4], in assay [5] and in assay [6] was “inactive” each time. The Potency result (in assay [7]; in [8]; with Aromatase (Homo sapiens); in assay [9]) was “inactive” throughout.
Take `OC(CCl)CCl`: the Potency entry in assay [1], in assay [2], in [3], in assay [4], in assay [5] and in [6] was “inactive” each time. The Potency result (in assay [7]; in assay [8]; in the assay with Aromatase (Homo sapiens); in assay [9]) was “inactive” throughout.
With `CCCCOCCOCCOCCO`, the Potency entry in [1], in [2], in assay [3], in [4], in [5] and in [6] was “inactive” throughout. Besides, the Potency entry (in assay [7]; in [8]; with Aromatase (Homo sapiens); in assay [9]) was “inactive” in each case.
For the compound `C[C@]12CCC(=O)C=C1CC[C@@H]1[C@@H]2C(=O)C[C@@]2(C)[C@H]1CC[C@]2(O)C(=O)CO`, the Potency result in assay [1], in [2], in assay [3], in [4], in assay [5] and in [6] was “inactive” in each case. In addition, the Potency entry (in assay [7]; in assay [8]; with Aromatase (Homo sapiens); in assay [9]) was “inactive” each time.
As for `C=CC(C)(CCC=C(C)C)OC(C)=O` (stereo not given), the Potency result in assay [1], in assay [2], in assay [3], in assay [4], in assay [5] and in assay [6] was “inactive” each time. Moreover, the Potency result (in assay [7]; in assay [8]; in the assay with Aromatase (Homo sapiens); in assay [9]) was “inactive” in each case.
Take `CC(C)OC=O`: the Potency entry in [1], in [2], in assay [3], in [4], in [5] and in assay [6] was “inactive” each time. The Potency entry (in assay [7]; in assay [8]; in the assay with Aromatase (Homo sapiens); in [9]) was “inactive” in each case.
For `c1ccc2c(c1)c1cccc3ccc4cccc2c4c31`, the Potency entry in assay [1], in [2], in assay [3], in assay [5], in assay [6] and in [7] was “inactive” throughout. Also, the Potency entry (in [8]; in the assay with Aromatase (Homo sapiens); in [9]) was “inactive” throughout. The Potency in assay [4] is 3.07 µM (active) and inactive.
For `Cc1cccc([N+](=O)[O-])c1C`, the Potency result in assay [1], in [2], in [3], in assay [4], in assay [5] and in assay [6] was “inactive” each time. The Potency result (in [7]; in [8]; with Aromatase (Homo sapiens); in assay [9]) was “inactive” throughout.
As for `COC(C)COC(C)COC(C)CO` (stereo not given), the Potency result in [1], in assay [2], in assay [3], in assay [4], in [5] and in assay [6] was “inactive” in each case. In addition, the Potency result (in assay [7]; in assay [8]; with Aromatase (Homo sapiens); in [9]) was “inactive” throughout.
`Cc1ccc(C)c(O)c1C`: the Potency entry in assay [1], in [2], in assay [3], in assay [4], in assay [5] and in assay [6] was “inactive” each time. The Potency entry (in [7]; in assay [8]; with Aromatase (Homo sapiens); in assay [9]) was “inactive” throughout.
For the compound `O=[N+]([O-])c1ccc2c(c1)Cc1ccccc1-2`, the Potency result in assay [1], in assay [2], in [3], in [4], in assay [5] and in assay [7] was “inactive” throughout. Further, the Potency result (in [8]; with Aromatase (Homo sapiens); in assay [9]) was “inactive” in each case. In addition, the Potency in assay [6] was 13.7 µM (active).
Take `CCCCC(CC)COCC1CO1` (stereo not given): the Potency result in assay [1], in [2], in assay [3], in assay [4], in assay [5] and in assay [6] was “inactive” each time. In addition, the Potency result (in assay [7]; in assay [8]; in the assay with Aromatase (Homo sapiens); in assay [9]) was “inactive” each time.
For the compound `Cc1[nH]c(=O)c(C#N)cc1-c1ccncc1`, the Potency entry in assay [1], in assay [2], in assay [3], in assay [4], in assay [5] and in [6] was “inactive” throughout. The Potency entry (in [7]; in [8]; with Aromatase (Homo sapiens); in assay [9]) was “inactive” in each case.
